Measured values: publication PMC5540273 (PLoS ONE, 2017)

Tests used:
Conditions in all cases: concentration: 1 μM, replicates: in singlicate; n = 1
[1] = system: HIPK4
[2] = system: HPK1
[3] = system: HUNK
[4] = system: ICK
[5] = system: IGF1R
[6] = system: T1, IKK-alpha
T1 construct: gene CHUK

[7] = system: T2, IKK-beta
T2 construct: gene IKBKB

[8] = system: T3, IKK-epsilon
T3 construct: gene IKBKE

[9] = system: INSRR
[10] = system: INSR
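Further: KINOMEscan kinase panel screen.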

| Compound | %Inh [1] [%] | %Inh [2] [%] | %Inh [3] [%] | %Inh [4] [%] | %Inh [5] [%] | %Inh [6] [%] | %Inh [7] [%] | %Inh [8] [%] | %Inh [9] [%] | %Inh [10] [%] |
| --- | --- | --- | --- | --- | --- | --- | --- | --- | --- | --- |
| COc1ccc(CSc2nnc(-c3ccc4nccn4c3)o2)cc1C(F)(F)F | 6 | 0 | 0 | 0 | 0 | 10 | 7 | 11 | 8 | 5 |
| Cc1ccc(NC(=O)c2ccc(Cl)cc2)cc1-c1ccc(C(=O)Nc2ccncc2)cc1 [GSK1398467] | 0 | 36 | 8 | 0 | 11 | 12 | 6 | 15 | 0 | 0 |
| Cc1ccccc1-c1cc(-c2c[nH]nc2-c2ccccn2)ccn1 [GW680061] | 0 | 32 | 27 | 0 | 2 | 46 | 38 | 0 | 0 | 28 |
| COc1ccc(Nc2nccc(N3CCC(NC(=O)C(C)c4ccc(Cl)cc4)CC3)n2)cc1 (stereo not shown) [GSK1379812] | 0 | 39 | 10 | 0 | 0 | 0 | 0 | 100 | 0 | 15 |
| COc1ccc(CSc2nnc(-c3ccc4c(c3)CCO4)o2)cc1 | 0 | 0 | 0 | 0 | 0 | 0 | 0 | 0 | 0 | 0 |
| Nc1nccc(-c2c(-c3ccc(F)cc3)ncn2C2CCN(Cc3ccccc3)CC2)n1 [SB-219980] | 0 | 11 | 37 | 1 | 0 | 0 | 0 | 5 | 1 | 0 |
| COc1ccc(Nc2nccc(N3CCC(NC(=O)C(C)c4ccc(Cl)cc4)C3)n2)cc1 (stereo not shown) [GSK1379735] | 9 | 51 | 0 | 18 | 0 | 0 | 0 | 0 | 28 | 11 |
| O=C(Nc1n[nH]c2nc(-c3cccs3)c(Br)cc12)C1CCCC1 [SB-743341] | 4 | 14 | 23 | 65 | 3 | 0 | 0 | 4 | 26 | 2 |
| Cc1ccccc1Cn1ccn2c(=O)cc(N3CCOCC3)nc12 [GSK2269905] | 0 | 32 | 7 | 0 | 2 | 0 | 12 | 0 | 0 | 17 |
| COc1ccc(Nc2nccc(N3CCC(NC(=O)c4cc5ccccc5s4)C3)n2)cc1 (stereo not shown) [GSK1379738] | 0 | 48 | 0 | 10 | 0 | 21 | 25 | 28 | 0 | 5 |
| Cc1ccc(NC(=O)Nc2ccc(Cl)cc2)cc1-c1ccc(C(=O)Nc2ccncc2)cc1 [GSK1398472] | 0 | 43 | 23 | 17 | 6 | 0 | 8 | 5 | 0 | 0 |
| CNc1nc(-c2ccc3c(N)n[nH]c3c2)cc(N2C[C@@H](C(=O)NC3CCCCC3)OC[C@H]2C)n1 [GSK2375584] | 0 | 14 | 21 | 12 | 8 | 0 | 0 | 30 | 0 | 6 |
| COc1nccc(-c2c(-c3ccc(F)cc3)ncn2CCCN2CCOCC2)n1 [SB-282852] | 0 | 21 | 0 | 16 | 0 | 26 | 21 | 8 | 0 | 0 |
| CS(=O)(=O)CCNCc1nc(-c2ccc3ncnc(Nc4ccc(OCc5ccccc5)c(Cl)c4)c3c2)cs1.Cl [GW582764] | 0 | 44 | 5 | 0 | 4 | 28 | 5 | 0 | 0 | 0 |
| CC(C)c1cc(-c2ccc3c(N)n[nH]c3c2)nc(N)n1 [GSK2250882] | 30 | 45 | 0 | 0 | 6 | 0 | 4 | 10 | 0 | 4 |
| Cc1ccc(NC(=O)Nc2ccccc2)cc1-c1ccc(C(=O)Nc2ccncc2)cc1 [GSK1398471] | 10 | 37 | 22 | 2 | 11 | 0 | 0 | 5 | 0 | 3 |
| Nc1cccc(-c2ccc3c(N)n[nH]c3c2)n1 [GSK2192730] | 0 | 35 | 0 | 9 | 0 | 0 | 18 | 0 | 0 | 3 |

| Compound | %Inh [1] [%] | %Inh [2] [%] | %Inh [3] [%] | %Inh [4] [%] | %Inh [5] [%] | %Inh [6] [%] | %Inh [7] [%] | %Inh [8] [%] | %Inh [9] [%] | %Inh [10] [%] |
| --- | --- | --- | --- | --- | --- | --- | --- | --- | --- | --- |
| CSc1ccc(-c2nc3n(c2-c2ccncc2)CCC3)cc1 [SKF-105561] | 2 | 0 | 21 | 18 | 0 | 5 | 6 | 12 | 0 | 5 |
| CC(=O)c1c(C)c2cnc(Nc3ccn(C)n3)nc2n(C2CCCC2)c1=O | 0 | 0 | 0 | 0 | 1 | 0 | 0 | 0 | 0 | 0 |
| COc1cccc(C2=C(Nc3cc(Cl)c(O)c(Cl)c3)C(=O)NC2=O)c1 [SB-390767] | 0 | 43 | 0 | 27 | 5 | 37 | 56 | 0 | 0 | 0 |
| COC(=O)C(Cc1ccccc1)NC(=O)NC1CCN(c2ccnc(Nc3ccc(F)cc3)n2)C1 (stereo not shown) [GSK1379714] | 0 | 51 | 0 | 0 | 8 | 0 | 0 | 34 | 0 | 1 |
| Cc1ccc(-c2nc(Nc3ccncc3)c3ccccc3n2)s1 [GSK189015] | 27 | 41 | 0 | 19 | 18 | 2 | 20 | 0 | 22 | 9 |
| Cl.Cl.Cl.N#Cc1ccc(CCNc2nccc(-c3cccc(CN4CCNCC4)c3)n2)cc1 [GSK2137462] | 26 | 48 | 0 | 5 | 11 | 0 | 0 | 20 | 0 | 87 |
| COc1cc2ncnc(Nc3cccc(Br)c3)c2cc1OC.Cl [GI230329] | 68 | 50 | 6 | 3 | 0 | 0 | 0 | 18 | 0 | 0 |
| CC[C@@H]1CO[C@H](C(=O)Nc2ccccc2)CN1c1cc(-c2ccc3c(N)n[nH]c3c2)nc(NC)n1 [GSK2376236] | 0 | 15 | 0 | 0 | 0 | 0 | 1 | 6 | 0 | 10 |
| O=C1NC(=O)C(c2ccc(Cl)cc2)=C1Nc1ccc(O)cc1 [SB-340867] | 0 | 35 | 0 | 0 | 0 | 0 | 0 | 0 | 0 | 0 |
| O=C(Nc1n[nH]c2cc(-c3ccsc3)ccc12)C1CC1 [SB-732932] | 17 | 0 | 0 | 63 | 0 | 9 | 9 | 0 | 14 | 9 |
| COc1ccc(Nc2nccc(-c3ccc(NC(=O)c4cc5cc(F)ccc5[nH]4)cc3)n2)cc1 [GSK1229496] | 0 | 38 | 0 | 0 | 0 | 0 | 0 | 8 | 0 | 0 |
| CC(=O)c1c(C)c2cnc(Nc3ccc(N4CCNCC4)cn3)nc2n(C2CCCC2)c1=O | 8 | 0 | 0 | 0 | 0 | 0 | 0 | 15 | 0 | 0 |
| Cc1cccc2c(-c3ccncn3)c(-c3ccc(F)cc3)nn12 [GW515532] | 8 | 3 | 0 | 9 | 0 | 37 | 18 | 0 | 16 | 75 |
| CCn1c(-c2ccccc2)nc2cnccc21 [SB-733416] | 0 | 48 | 0 | 46 | 7 | 37 | 43 | 19 | 2 | 4 |
| NS(=O)(=O)c1cccc(N/C=C2\C(=O)Nc3ccc(S(=O)(=O)Cc4c(Cl)cccc4Cl)cc32)c1 [GSK398099] | 0 | 49 | 0 | 15 | 0 | 0 | 15 | 26 | 0 | 5 |
| CCCCc1nn2ncccc2c1-c1ccnc(NC2CC2)n1 [GW684374] | 0 | 3 | 2 | 7 | 0 | 0 | 3 | 0 | 0 | 0 |
| Nc1ncnc2occ(-c3ccc4c(c3)CCN4C(=O)Cc3cc(F)ccc3F)c12 [GSK2645446] | 0 | 31 | 0 | 0 | 0 | 0 | 0 | 41 | 0 | 0 |
